Experimental data reported in PubChem BioAssay (Tox21).
Results filed as inconclusive are left out. A call without a number means that no potency is given here. Calls of active or inactive are those of the source. Calls follow the shape of the dose curve; as a rule, active = well fitted inhibition curve with a large enough effect in the repeat runs; inconclusive = weak or mixed curves; inactive = no such curve, though single readings can be large or run the other way.

target: Cytochrome P450 3A4 (Homo sapiens) (UniProt P08684); experiment: Cytochrome P450 Family 3 Subfamily A Member 4 (CYP3A4) small molecule antagonists: luciferase reporter qHTS assay (AID 1671201); details: P450-Glo CYP3A4 enzyme, luciferin luminescence, 1 h; series mostly up to 115 µM; also: nearly all actives have a fitted effect of over 50% in size
In short: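 Luminescent readout (RLU) proportional to CYP3A4 activity, from luciferin generated off a proluciferin substrate. Enzyme–substrate mix plus compound 10 min at room temp, NADPH regeneration 1 h, detection reagent 20 min.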
Potency is read from the fitted curve at half-maximal effect.

Chain of Cytochrome P450 3A4 (Homo sapiens) (P08684 whole entry, looked up): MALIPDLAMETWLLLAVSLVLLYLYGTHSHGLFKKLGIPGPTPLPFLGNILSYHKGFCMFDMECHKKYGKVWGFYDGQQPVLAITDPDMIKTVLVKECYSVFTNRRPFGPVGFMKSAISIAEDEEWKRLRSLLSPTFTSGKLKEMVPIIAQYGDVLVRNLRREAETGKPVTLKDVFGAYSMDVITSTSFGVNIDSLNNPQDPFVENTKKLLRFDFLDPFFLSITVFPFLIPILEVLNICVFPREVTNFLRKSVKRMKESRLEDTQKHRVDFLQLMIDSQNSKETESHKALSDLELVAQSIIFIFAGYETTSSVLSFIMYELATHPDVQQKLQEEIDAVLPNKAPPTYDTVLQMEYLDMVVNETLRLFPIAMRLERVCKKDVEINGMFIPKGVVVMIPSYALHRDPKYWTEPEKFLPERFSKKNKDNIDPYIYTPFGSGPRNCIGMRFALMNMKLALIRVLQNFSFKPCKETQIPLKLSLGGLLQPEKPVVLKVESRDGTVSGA

SMILES | Potency | activity change, negative = inhibition
CO/N=C(\C(=O)O)c1csc(NC(=O)CCl)n1 | inactive | 
Cc1ccccc1OCC(=O)O | inactive | 
CCNC(=O)C(C)OC(=O)Nc1ccccc1 (stereo not given) | inactive | 
CC(C)c1cc(C(C)C)cc(C(C)C)c1 | inactive | 
Cc1cc(C)c(C)c(C)c1 | inactive | 
CC(C)OCCO | inactive | 
CCOC(=O)CC(C(C)=O)C(C)=O | inactive | 
C=CC(C)(CCC=C(C)C)OC(=O)C(C)C (stereo not given) | 63.3 µM (active) | 
N#Cc1ccccc1C#N | inactive | 
COC(=O)c1ccccc1Cl | inactive | 
O=Cc1ccc(C(=O)O)cc1 | inactive | 
Clc1cc(Cl)c(Cl)c(Cl)c1Cl | inactive | 
O=S(=O)(O)CC(O)CCl (stereo not given) | inactive | 
C=C(C)C(=O)OCCOC1CC2CC1C1C=CCC21 (stereo not given) | inactive | 
CCCc1ccc(O)c(OC)c1 | inactive | 
CC1(C)C(=O)C(C)(C)C1=O | inactive | 
CCO[Si](CC(C)C)(OCC)OCC | 31.7 µM (active) | 
CC(=O)c1ccc2ccc3ccccc3c2c1 | 39.7 µM (active) | 

SMILES | Potency | activity change, negative = inhibition
CCOC(=O)CC | inactive | 
CC(=O)Nc1ccc(S(=O)(=O)Nc2cc(C)on2)cc1 | inactive | 
CCCCCCCCCCCCCCCCN(C)C |  | -0.256% [at 10.5 µM] (inactive)
C=CC(=O)OCCOCCOCC | inactive | 
OCCC(F)(F)C(F)(F)C(F)(F)C(F)(F)C(F)(F)C(F)(F)F | inactive | 
CC(C)(O)c1ccc(C(C)(C)O)cc1 | inactive | 
O=c1[nH]c(=O)c2cn[nH]c2[nH]1 | inactive | 
C=CC(=O)OCC[N+](C)(C)C | inactive | 
O=C[C@@H](O)[C@H](O)[C@H](O)CO | inactive | 
COc1cc(S(N)(=O)=O)cc(C(=O)O)c1OC | inactive | 
Cc1ccccc1C#N | inactive | 
CCCOc1ccc(C(=O)OCCN(CC)CC)cc1N | inactive | 
Cc1ccc(O)c(C(=O)c2ccccc2)c1 | 32 µM (active) | 
CC(=O)c1ccc(O)c(C(N)=O)c1 | inactive | 
C=CC(=O)CC | inactive | 
CC(=O)SCC(CC(=O)c1ccc(C)cc1)C(=O)O (stereo not given) | inactive | 
CCCCCCC(O)CO (stereo not given) | inactive | 
